An excerpt weighted towards active compounds, which were near 4.3% of everything screened.
HSF1 activator: increases HSF-1 driven luciferase reporter signal; 300,000 tested, 1.7% active; activation, % at 9 µM; NIH3T3-HGL HSF-1 luciferase reporter, MG132, 8 h; 100% = twice DMSO control signal;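 active = mean replicate activation of at least 50% with a set share of replicates each reaching 50%; inconclusive = only one of those two conditions met; inactive = mean below 50% and too few replicates reaching it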
esBAF inh: inhibitors of esBAF chromatin remodeling in mouse ES cells. Bmi1-luciferase knock-in reporter, 24 h; 100% = twice the neutral-well signal. reporter increase, % at 12.5 µM. 350,000 tested, 2% active; in the data active = activation above about 40%; inconclusive = no clear call, values can overlap the other calls;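 also: a rise in the Bmi1 reporter signal indicates esBAF inhibition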
HSF1 inhib: HSF1 inhibition | NIH3T3-HGL HSE-luciferase, MG132-induced, luminescence 8 h; stronger effect = lower value | activity change, negative = inhibition, % at 7.5 µM (by protocol) | 300,000 tested, 0.77% active | AID 2098;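 active = more than half of replicate wells show activity change below -50%, luminescence cut by over half; inconclusive = some wells, but at most half, below -50%; inactive = no replicate well below -50%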;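 also: luciferase reports HSF-1 transcriptional activity via heat shock element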
Wnt act: activators of Wnt/beta-catenin signaling. Wnt/beta-catenin reporter cell assay, activator, plate reader. activation, % at 9.35 µM. 300,000 tested, 1.2% active; in the data active = activation above about 30%, passing the limit was not always enough; inconclusive = no clear call, values can overlap the other calls
SMARCA2 act: increases SMARCA2 function in MMTV reporter cells. MG213 cells, MMTV-luciferase reporter, dexamethasone, overnight. activation, % at 9.1 µM. 370,000 tested, 1% active. AID 652017; in the data active = activation above about 7.8%
MITF TRPM1 HTS: activators of MITF-driven TRPM1 promoter activity in SK-MEL-5 cells. 300,000 tested, 0.75% active. AID 588334. activation, % at 12.5 µM. SK-MEL-5 TRPM1-promoter luciferase, 24 h; % of positive control, neutral wells = 0;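 active = mean activation of at least 80% with every replicate also reaching 80%; inconclusive = mean reaches 80% but some replicate falls short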
Numbers stand for hits; . = inactive; ? = inconclusive; / = no result shown.

SMILES | HSF1 activator | esBAF inh | HSF1 inhib | Wnt act | SMARCA2 act | MITF TRPM1 HTS
C=CCn1c(COc2ccc(CC)cc2)nnc1SC/C(O)=C(\C#N)c1nc2ccccc2[nH]1 | 80.4 | . | . | . | . | .
CCCCNC(=O)c1ccc(CS(=O)(=O)c2ccc(OC)cc2)o1 | . | . | . | . | . | /
C=CCOc1c(/C=N\NC(N)=O)cccc1OC | . | . | . | . | . | /
O=C(NCC1CCCO1)c1ccc2nc(N3CCCCC3)sc2c1 (stereo not given) | . | . | . | . | . | .
O=C(NC[C@H]1[C@@H](c2ccccc2)[C@@H](CO)N1Cc1ccccn1)C1CCC1 | / | . | / | / | / | /
C[C@@H]1CN([C@H](C)CO)C(=O)CCCn2cc(nn2)CO[C@H]1CN(C)C(=O)CCCN(C)C | / | . | / | / | / | /
Cc1ccccc1NC(=O)c1nc[nH]c1C(=O)NCc1ccccc1 | 59 | / | . | / | . | .
COc1ccc(C(=O)C2CCCN(S(=O)(=O)C(C)C)C2)c(C)c1 (stereo not given) | 62 | / | . | . | . | .
COc1cccc(/C=N/Nc2cc(Cl)nc(C)n2)c1O | . | / | . | . | . | .
C/C=C/c1ccc([C@H]2[C@@H](CO)N(C(=O)CC)[C@@H]2CNC(=O)c2ccncc2)cc1 | / | . | / | / | / | /
CCOC(=O)/C(=C/c1ccc(OC(=O)c2ccncc2)cc1)C(C)=O | . | / | . | 45.7 | . | .
C[C@@H]1CN([C@@H](C)CO)C(=O)c2c(c3ccccc3n2C)-c2ccccc2CO[C@H]1CN(C)S(=O)(=O)c1cn(C)cn1 | / | . | / | / | / | /
Clc1ccc(SCc2cn3ccsc3n2)cc1 | 111 | / | . | 52 | . | .
O=C(C[C@H]1CC[C@H](NC(=O)Nc2ccc(C(F)(F)F)cc2)[C@H](CO)O1)NCc1cc(F)cc(F)c1 | / | . | / | / | / | /
O=C(Nc1ncc(Cc2cccc(Cl)c2)s1)C1CCCO1 (stereo not given) | . | / | . | / | . | 97
O=C(Cn1nc(-c2ccccc2)ccc1=O)N1CCCCC1 | . | . | -79 | . | . | .
Cc1nn(-c2ccccc2)c(N)c1C(O)(C(F)(F)F)C(F)(F)F | . | / | . | . | . | .
CC=Cc1ccc2n(c1=O)C[C@@H]1[C@@H](CO)[C@H](C(=O)NC3Cc4ccccc4C3)N(CC3CC3)[C@H]21 (mixture of isomers) | / | . | / | / | / | /
Cc1noc(C)c1COc1ccccc1C(=O)N(C)Cc1ccco1 | / | . | / | 38 | . | .
CC(C)(C)c1ccc(C(=O)NC(=S)NNC(=O)c2cccs2)cc1 | . | / | -60 | / | . | .
CCOC(=O)N1CCN(C(=O)c2cccc(S(=O)(=O)Nc3ccc(OC)cc3)c2)CC1 | . | / | . | . | . | .
CSc1ccc(/C=N/n2c(C)cc(C)cc2=O)cc1 | . | . | . | . | . | 86.5
Cc1ccc(/C=N/NC(=O)c2nnn(-c3nonc3N)c2CN(C)C2CCCCC2)cc1 | . | . | -92.4 | . | . | .
Cc1nc2ccc(NC(=O)c3cncc(Br)c3)cc2s1 | . | . | . | . | . | 92.5
C[C@@H]1CN([C@H](C)CO)C(=O)Cc2cc(NC(=O)c3ccncc3)ccc2O[C@@H]1CN(C)C(=O)Nc1ccccc1 | / | . | / | / | / | /
SMILES | HSF1 activator | esBAF inh | HSF1 inhib | Wnt act | SMARCA2 act | MITF TRPM1 HTS
C/C(CC(=O)Nc1cccc(Cl)c1Cl)=N\NC(=O)C(=O)N1CCCC1 | . | . | . | . | . | .
O=C1SCC(c2ccccc2)=NN1Cc1ccccc1 | . | / | -59.1 | . | . | .
O=C(CSc1nnc2ccccn12)c1ccc(Cl)cc1 | . | . | . | 36 | . | .
O=C(CCCOc1ccccc1)Nc1ccccc1C(F)(F)F | . | . | . | / | . | .
C[C@H](CO)N1C[C@H](C)[C@H](CN(C)C(=O)C2CC2)Oc2cc(/C=C/c3ccccc3)ccc2S1(=O)=O | / | . | / | / | / | /
CCc1[nH]nc(C(=O)NC2CCCc3c2cnn3-c2cc(C)cc(C)c2)c1C (stereo not given) | . | 66.2 | . | . | . | .
N#Cc1ccccc1COC(=O)c1ccc(Br)o1 | . | . | . | . | . | .
Nc1cc(OC(=O)c2ccc(F)cc2)nn1S(=O)(=O)c1ccc(F)cc1 | 76 | . | . | . | . | .
CC(=O)c1ccc(Nc2c3c(nc4ccccc24)CCCC3)cc1 | 66 | / | . | . | . | .
CCc1nccn1C(=O)c1cnn2c(C(F)F)cc(-c3ccc(C)cc3)nc12 | . | / | . | . | . | .
Cc1cc(NC(=O)CSc2nc3c(cc2C#N)CCCC3)no1 | 70.8 | / | . | 40.8 | . | .
COc1ccc(C(=O)Nc2cc(-c3ccc(C)cc3)no2)cc1 | . | . | . | . | . | .
Cc1ccc(NC(=O)N2CCCC2)cc1Cl | . | / | . | . | . | .
CC(CCC(=O)O)C1CC[C@H]2C3CCC4CC(=O)CCC4(C)[C@H]3CC(=O)C12C (stereo not given in full) | 57.8 | . | . | . | . | .
Nn1c(SCC(=O)NCc2ccccc2)nnc1C1CC1 | 52.3 | . | . | / | . | .
CCC(=O)NC[C@@H]1[C@H](c2ccccc2)[C@H](CO)N1C(=O)C1CCC1 | / | . | / | / | / | /
CC(C)NC(=O)N(C)C[C@@H]1Oc2ccc(NC(=O)Nc3ccc4c(c3)OCO4)cc2C(=O)N([C@@H](C)CO)C[C@@H]1C | / | . | / | / | / | /
Cc1c(C(=O)Nc2ccncc2)oc2ccccc12 | . | . | . | . | . | /
CC(=O)c1ccc(NC(=O)c2ccc3nc(C)sc3c2)cc1 | . | 48.8 | . | . | . | /
COc1ccc(/C=C/C(=O)N(C)C2CCCCC2)cc1Br | . | / | . | . | . | .
Cc1noc(C)c1NC(=O)N[C@@H]1C=C[C@@H](CC(=O)N2CCCCC2)O[C@H]1CO | / | . | / | / | / | /
COc1ccccc1N1CCN(C(CNS(=O)(=O)c2ccccc2)c2ccccc2)CC1 (stereo not given) | 57 | . | . | . | . | .
CCOC(=O)c1c(C)[nH]c(C(=O)OCC(=O)Nc2cc(C)ccc2OC)c1C | . | . | . | / | . | .
O=C(Nc1ncc(Cc2ccccc2Cl)s1)C1CCCO1 (stereo not given) | 75 | 71 | . | . | . | .
CCOc1ncccc1C(=O)Oc1ccc2c(c1)OCO2 | . | . | . | / | . | .
SMILES | HSF1 activator | esBAF inh | HSF1 inhib | Wnt act | SMARCA2 act | MITF TRPM1 HTS
COc1ccc(-c2cnc3c(c2)C(=O)N([C@@H](C)CO)C[C@@H](C)[C@H](CN(C)C(=O)C2CCC2)O3)cc1 | / | . | / | / | / | /
CCn1c(Cl)c(C=O)s/c1=N\S(=O)(=O)c1ccccc1 | 113 | . | . | . | . | .
Cc1ccc(S(=O)(=O)N2CC[C@@H]3[C@H]2c2cc(C#Cc4cccnc4)ccc2N(C)[C@H]3CO)cc1 | / | . | / | / | / | /
COc1ccc2c(c1)sc1nc(-c3ccccc3)cn12 | . | / | -67.6 | / | . | .
CCOc1cc(/C=C\[N+](=O)[O-])ccc1OCC(=O)N1CCOCC1 | 310 | / | . | . | . | .
Brc1ccc(-c2nnc(-c3cccc(Br)c3)o2)cc1 | . | / | . | / | . | .
COc1ccccc1-c1nc(COc2ccc(Cl)cc2Cl)no1 | . | / | . | 54.3 | . | 148.8

High-throughput results (PubChem)
